Test system: T1, GRK3
T1 construct: gene ADRBK2
Settings: concentration: 1 μM,replicates: in singlicate; n = 1
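Further: KINOMEscan kinase panel screen.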

Compound | %Inh
C=CC(=O)Nc1cc2c(Nc3ccc(F)c(Cl)c3)ncnc2cc1OCCCN1CCOCC1 [GW781483] | 3%
CC(C)Nc1cc(-c2ccc3c(N)n[nH]c3c2)nc(N)n1 [GSK2221681] | 0%
COc1ccc(C[C@@H](CN)NC(=O)c2cc(Br)c(-c3ccnc4[nH]ccc34)s2)cc1.Cl.Cl [GSK1389063] | 96%
Cc1occc1-c1nc(N)c(OC[C@@H](N)Cc2c[nH]c3ccccc23)cc1-c1cc2c(C)n[nH]c2cn1 [GSK1660450] | 0%
Cc1ccc2c(-c3ccncc3)c(-c3ccc(F)cc3)nn2c1.Cl [GW461484] | 0%
O=C(NCCCN1CCOC1=O)c1cnc(NCc2cc(Cl)ccc2Cl)nc1NC1CCCC1 | 0%
Cc1n[nH]c2ccc(-c3cc(OC[C@@H](N)Cc4ccccc4)cnc3-c3ccoc3)cc12.O=C(O)C(F)(F)F.O=C(O)C(F)(F)F [GSK507358] | 21%
Cc1cc2cn[nH]c2cc1-c1cccc2c(N)c(C(N)=O)nnc12 | 27%
NC(=O)c1cc(-c2ccccc2)cc2c(C3CCNCC3)c[nH]c12 [GSK301362] | 0%
Cc1ccc(-n2nc(C(C)(C)C)cc2NC(=O)Nc2ccc(OCCN3CCOCC3)c3ccccc23)cc1 [GW839464] | 0%
CC(C)N1C(=O)Cc2cc(Nc3ncc(C(F)(F)F)c(NCc4cccc(S(C)(=O)=O)c4)n3)ccc21 | 4%
O=C(NCCNc1ccnc(NCc2ccc(F)cc2)n1)c1cc2ccccc2s1 [GSK1379944] | 34%

From publication PMC5540273 (PLoS ONE, 2017)
